Assay outcomes as filed in PubChem BioAssay.
The list is not random: actives were taken first. Their share in the collection is about 4.7%.
TIM10 inh: TIM10 yeast growth inhibition. inhibition, % at 10 µM. S. cerevisiae TIM10 strain growth, BacTiter-Glo luminescence, 24 h. 1.4% of 330,000 active;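 active means inhibition of 40% or more at the single tested concentration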;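 further: wild-type TIM10 isogenic control strain grown at permissive 25 °C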
tim10-1 inh: growth inhibitors of tim10-1 mutant yeast; inhibition, % at 20 µM; S. cerevisiae tim10-1 ts strain growth, BacTiter-Glo, 24 h; 2.2% of 330,000 active;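 active means inhibition of at least 40%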;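 further: mutant grown at 25 °C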
PfHsp90 yeast 2: reduces growth (ATP signal) of yeast expressing P. falciparum Hsp90. S. cerevisiae expressing PfHsp90, BacTiter-Glo ATP, 48 h; yeast lacking PDR1 and PDR3 efflux regulators. inhibition, % at 9.4 µM. 0.32% of 310,000 active. AID 504621;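 active means every replicate shows inhibition above about 80%, whatever the replicate mean, limit read from the data; inconclusive means mean inhibition reaches the set limit but some replicate falls short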
SKKanGAS inh: inhibitors of SKKanGAS S. pyogenes growth in kanamycin (SK-promoter or general growth effect) | inhibition, % at 7.5 µM | AID 1662 | 1.3% of 300,000 active | BacTiter-Glo, 6 h;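 active means mean replicate score, as percent of positive control median, at least 50; inconclusive means mean below 50 but one replicate at or above 50; inactive means mean and every replicate below 50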;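 further: strain carries kanamycin resistance gene driven by streptokinase promoter and grows in 40 µg/ml kanamycin; loss of luminescence reflects streptokinase promoter inhibition or plain growth inhibition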
tim23-1 inh: inhibits growth of tim23-1 mutant yeast; inhibition, % at 20 µM; S. cerevisiae tim23-1 growth, BacTiter-Glo luminescence, 24 h; 1.3% of 330,000 active;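 active means growth inhibition of the mutant yeast at or above 50%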;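 further: temperature-sensitive mutant grown at 25 °C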
ATG4B inh: blocks human ATG4B protease cleavage of LC3 substrate; Q9Y4P1; ATG4B cleavage of LC3-PLA2, NBD-HPC fluorescence, 1 h; inhibition, % at 8.33 µM; 0.51% of 340,000 active; in the data active means inhibition above about 40%
Target sequence (Q9Y4P1 whole entry, looked up): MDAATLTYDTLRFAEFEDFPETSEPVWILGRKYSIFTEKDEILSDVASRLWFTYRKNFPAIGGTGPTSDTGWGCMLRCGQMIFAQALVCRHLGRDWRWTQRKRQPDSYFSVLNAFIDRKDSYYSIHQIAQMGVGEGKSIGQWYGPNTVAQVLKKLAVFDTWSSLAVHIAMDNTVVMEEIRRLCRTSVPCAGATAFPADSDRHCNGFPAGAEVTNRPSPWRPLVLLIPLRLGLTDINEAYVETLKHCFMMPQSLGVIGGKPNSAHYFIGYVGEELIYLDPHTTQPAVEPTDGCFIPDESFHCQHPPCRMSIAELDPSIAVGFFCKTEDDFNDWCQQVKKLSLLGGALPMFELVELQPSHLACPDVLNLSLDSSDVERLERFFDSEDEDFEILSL
tim23-1 confirm: tim23-1 yeast growth inhibition, confirmed. shares compounds with tim23-1 inh. S. cerevisiae tim23-1 growth, BacTiter-Glo luminescence, 24 h. inhibition, % at 20 µM. 83% of 4,400 active;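 active means inhibition above about 39% in either of two replicate wells at 20 µM, limit read from the data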;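 further: temperature-sensitive tim23-1 mutant grown at 25 °C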
Of the large screens only hits and unclear results are named; the others gave an inactive call (follow-up assays come after a bar, where shown).

COc1cc(SC)ccc1C(=O)Nc1ccc2c(c1)OCCO2	tim23-1 inh 50.6 | tim23-1 confirm 44.6
CCOc1ccccc1OCC(=O)Nc1cc(S(=O)(=O)N2CCCCC2)ccc1N1CCN(CC)CC1	none (no result: PfHsp90 yeast 2)
O=C(c1ccccc1)N1C(=O)C(c2ccccc2)Oc2ccccc21 (stereo unspecified)	tim23-1 inh 79.6 | tim23-1 confirm 56.8
COCCCN1CC(=O)N2C(c3cccc(OC)c3)c3[nH]c4ccccc4c3C[C@H]2C1=O (stereo partly specified)	none
COc1ccc(C2CC(=O)Oc3cc(C)c(Cl)cc32)cc1 (stereo unspecified)	tim23-1 inh 53 (no result: SKKanGAS inh) | tim23-1 confirm 40
CC(=O)c1cc2c(cc1NS(=O)(=O)c1ccccc1F)OCO2	none
CCOC(=O)c1nn(-c2cccc(Cl)c2)c2nc(Nc3ccccc3)cc(=O)n12	none
COc1ccc(C2CC(c3ccccc3)=NN2c2ccc(N)cc2)cc1 (stereo unspecified)	tim23-1 inh 51.3 | tim23-1 confirm 41.2
O=C(Nc1cccc(F)c1)N1CC=C(c2ccc(Cl)cc2)CC1	tim23-1 inh 59 | tim23-1 confirm 72
Cc1cccc2c1nc(-c1ccccc1)n1nnnc21	none (no result: PfHsp90 yeast 2)
COc1ccc(CCN(/C=C2\Sc3ccccc3C2=O)C(C)=O)cc1OC	tim23-1 inh 50.4 (no result: PfHsp90 yeast 2) | tim23-1 confirm 51.9
COc1ccc(-c2cccc([C@H]3[C@@H]4C=CC[C@@H](C)[C@@H]4C(=O)N3Cc3ccccc3)c2)cc1	none (no result: SKKanGAS inh)
CC(C)c1nc2c(c(=O)c3ccccc3n2C)c(=O)n1CCc1ccccc1	tim23-1 inh 59.0 (no result: PfHsp90 yeast 2) | tim23-1 confirm inactive
Cc1ccc(C(=O)Nc2nc(C(C)(C)C)cs2)s1	tim23-1 inh 52 | tim23-1 confirm 42
O=c1[nH]c2ccc(S(=O)(=O)N3CCN(Cc4ccccc4)CC3)cc2[nH]c1=O	none (no result: PfHsp90 yeast 2)
CCOc1ccc(NC(=O)c2ccccc2CO)cc1	tim23-1 inh 58.0 | tim23-1 confirm inactive
COc1ccc(N=c2cc(-c3ccc(OC)cc3)oc3ccccc23)cc1	tim23-1 inh 50.9 | tim23-1 confirm 39.1
Brc1ccc(OCc2nc(-c3ccccn3)n[nH]2)cc1	tim23-1 inh 51.6 | tim23-1 confirm 52.9
c1ccc(-c2csc(-c3ccncc3)n2)cc1	none
CCS(=O)(=O)c1ccc(O)c(NC(=O)/C=C/c2ccccc2)c1	none
COc1ccc(C2CC(=O)C3=C(C2)Nc2ncnn2C3c2ccccc2C)cc1 (stereo unspecified)	none
O=C(CN1CCOCC1)NCCC12CC3CC(CC(C3)C1)C2	none
C=CCn1c(SCc2ccc(C(=O)NCCO)cc2)nc2sc(C)c(C)c2c1=O	none
Cc1ccc(NC(=O)Nc2c(C)n(C)n(-c3ccccc3)c2=O)cc1	tim23-1 inh 94.2 | tim23-1 confirm inactive
COc1ccc(-c2cc(=O)oc3c(C)c(O)c(CN(C)C)cc23)cc1	none (no result: SKKanGAS inh)
COc1cccc(-c2sc3ccccc3c2-c2ccc(OCCN3CCCCC3)cc2)c1	tim23-1 inh 70 (no result: SKKanGAS inh) | tim23-1 confirm inactive
Cc1nnc(SCC(=O)Nc2ccc(Oc3ccccc3)cc2)n1N	none
Cc1cccc(-n2cccc2)c1C#N	none
COC(=O)CC/C(O)=C1\C(=O)CC(C)(C)CC1=Nc1ccccc1OC	none
C=CCn1c(Cc2cccs2)nnc1SCC(=O)Nc1ccc(C(=O)OCC)cc1	none
Nc1nc(-c2ccc(-c3ccccc3)cc2)cs1	tim23-1 inh 54.0 | tim23-1 confirm 68.7
O=C1/C(=C\c2cccnc2)Sc2ccccc21	tim23-1 inh 53 | tim23-1 confirm 59
COC(CNC(=O)C1CCCN1C(=O)OCc1ccccc1)OC (stereo unspecified)	none (no result: TIM10 inh, tim10-1 inh, tim23-1 inh)
O=C(Nc1ccccc1)OC1CCC2CC1CCC2OC(=O)Nc1ccccc1 (stereo unspecified)	SKKanGAS inh 52.0, tim23-1 inh 53.0 | tim23-1 confirm inactive
O=C(CN1CCC(NC(=O)c2ccc(Br)cc2)CC1)NCc1cccs1	none
Cc1occc1C(=O)N/N=C/C(Br)=C\c1ccccc1	tim23-1 inh 63.0 | tim23-1 confirm 66.8
COc1ccc(OC)c(CCNC(=O)Cn2cccc2C(=O)c2ccccc2C)c1	tim23-1 inh 96 | tim23-1 confirm inactive
Cc1cccc(N2CCc3c2nc2ccc(Br)cc2c3N)c1	tim23-1 inh 75.7 | tim23-1 confirm 62.5
COc1ccc(C)cc1N(C(=O)c1ccccc1)c1nc2ccccc2s1	none
NC(=S)N/N=C/c1ccc(-c2ccc(Cl)c(Cl)c2)o1	tim23-1 inh 58.3 | tim23-1 confirm 59.9
Cc1ccccc1CNC(=O)Cn1ccc2cc(S(=O)(=O)N3CCCCCC3)ccc21	none
CC1=C(C(=O)OC(C)C)C(c2cncc(-c3ccc(F)cc3)c2)C(C#N)=C(N)O1 (stereo unspecified)	tim23-1 inh 50 | tim23-1 confirm inactive
Cc1ccc(/C=C(\C#N)c2nc3ccccc3[nH]2)s1	none
CCN(CC)S(=O)(=O)c1csc(C(=O)NC2CCCCC2)c1	tim23-1 inh 96.1 (no result: PfHsp90 yeast 2) | tim23-1 confirm inactive
Oc1ccc(Cl)cc1CNn1cnnc1	none (no result: PfHsp90 yeast 2)
C/C(=N\OCC(=O)N/N=C/c1ccccc1O)c1cccs1	tim23-1 inh 56.4 (no result: PfHsp90 yeast 2) | tim23-1 confirm 57.1
O=[N+]([O-])c1ccc(CNc2cccc(Cl)c2)s1	tim23-1 inh 56.5 | tim23-1 confirm 56.2
S=c1[nH]nc(COc2ccccc2)n1/N=C/c1ccco1	none
Cc1ccc(-c2nsc(SCC(=O)NCc3ccc4c(c3)OCO4)n2)cc1	none
Cn1c(=O)c2c(nc(CN3CCc4ccccc4C3)n2Cc2cccc(Cl)c2)n(C)c1=O	tim23-1 inh 51.3 | tim23-1 confirm 54.4
COc1ccc(/C=C/C(=O)O/N=C(\N)c2cccnc2)cc1OC	none
C[n+]1ccc(/C=C/c2ccccc2O)c2ccccc21	none
CC(=Nc1cccc(O)c1)c1sc2ccccc2c1O	tim23-1 inh 63.3 | tim23-1 confirm 62.5
CC(C)c1ccc(C(=O)Nc2ccc(CN3CCOCC3)cc2)cc1	none
O=C(N/N=C/C=N/NC(=O)c1ccco1)c1ccco1	none
Cc1ccc(S(=O)(=O)NC(CC(C)C)C(=O)N2CCC(C)CC2)cc1 (stereo unspecified)	tim23-1 inh 53.7 | tim23-1 confirm 39.1
O=c1oc(-c2cccs2)nc2ccc(Br)cc12	tim23-1 inh 67.0 | tim23-1 confirm inactive
O=c1c2ccccc2nc2c3ccccc3cnn12	tim23-1 inh 55 | tim23-1 confirm 64
Nc1nc(-c2ccc(Oc3ccccc3)cc2)cs1	tim23-1 inh 57.1 | tim23-1 confirm 48.2
COc1ccc(O)c(C(=O)c2cnn(C(=O)c3cccc(N(C)C)c3)c2)c1	tim23-1 inh 58.4 (no result: SKKanGAS inh) | tim23-1 confirm 57.0
